# Hit rate of the full screen: of about 5,500 compounds, about 2,000 (36%) were called active. Roughly 18% stayed inconclusive and do not appear here. Some of the results follow. Values without a mark were called inactive. No stated cut-off is given here; in the data, active means normalized growth mostly below about 0.91 (no sharp cut-off); inconclusive means no clear call, values can overlap the other calls; inactive means mostly above about 0.92.
# Test: chemical genetic growth profiling, strain panel (AID 1159580);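 further: tested at 20 µM; growth read once vehicle control cultures reached saturation at 30 °C; 1 = growth at the plate median or of vehicle wells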
# Details: growth OD
smiles,measurement,setting,value
Cc1cccc(Nc2ccccc2C(=O)O)c1C,normalized growth,"S. cerevisiae deletion strains, locus YJR075W, strain HOC1, stronger effect = lower value",0.937
same,normalized growth,"S. cerevisiae deletion strains, locus YKL009W, strain mrt4, stronger effect = lower value",0.874 (active)
same,normalized growth,"S. cerevisiae deletion strains, locus YKL068W, stronger effect = lower value",0.985
same,normalized growth,"S. cerevisiae deletion strains, locus YKL085W, strain MDH1 (second series), stronger effect = lower value",0.972
same,normalized growth,"S. cerevisiae deletion strains, locus YKL085W, strain MDH1, stronger effect = lower value",0.972
same,normalized growth,"S. cerevisiae deletion strains, locus YKL160W, strain elf1, stronger effect = lower value",0.921
same,normalized growth,"S. cerevisiae deletion strains, locus YKL190W, strain CNB1, stronger effect = lower value",0.908 (active)
same,normalized growth,"S. cerevisiae deletion strains, locus YKR001C, strain vps1, stronger effect = lower value",0.676 (active)
same,normalized growth,"S. cerevisiae deletion strains, locus YKR026C, strain gcn3, stronger effect = lower value",0.877 (active)
same,normalized growth,"S. cerevisiae deletion strains, locus YKR091W, strain srl3, stronger effect = lower value",0.909 (active)
same,normalized growth,"S. cerevisiae deletion strains, locus YLL001W, strain dnm1, stronger effect = lower value",0.914
same,normalized growth,"S. cerevisiae deletion strains, locus YLL026W, stronger effect = lower value",0.952
same,normalized growth,"S. cerevisiae deletion strains, locus YLL041C, strain sdh2, stronger effect = lower value",0.901 (active)
same,normalized growth,"S. cerevisiae deletion strains, locus YLR027C, strain aat2, stronger effect = lower value",0.936
same,normalized growth,"S. cerevisiae deletion strains, locus YLR039C, strain RIC1, stronger effect = lower value",0.597 (active)
same,normalized growth,"S. cerevisiae deletion strains, locus YLR058C, strain SHM2, stronger effect = lower value",0.906
same,normalized growth,"S. cerevisiae deletion strains, locus YLR102C, strain apc9, stronger effect = lower value",0.876 (active)
same,normalized growth,"S. cerevisiae deletion strains, locus YLR113W, strain HOG1, stronger effect = lower value",0.903
same,normalized growth,"S. cerevisiae deletion strains, locus YLR221C, strain rsa3, stronger effect = lower value",0.925
same,normalized growth,"S. cerevisiae deletion strains, locus YLR258W, strain gsy2, stronger effect = lower value",0.924
same,normalized growth,"S. cerevisiae deletion strains, locus YLR262C, strain YPT6 (second series), stronger effect = lower value",0.749 (active)
same,normalized growth,"S. cerevisiae deletion strains, locus YLR262C, strain YPT6, stronger effect = lower value",0.683
same,normalized growth,"S. cerevisiae deletion strains, locus YLR268W, strain sec22, stronger effect = lower value",0.869 (active)
same,normalized growth,"S. cerevisiae deletion strains, locus YLR320W, strain mms22, stronger effect = lower value",0.894
same,normalized growth,"S. cerevisiae deletion strains, locus YLR330W, strain CHS5, stronger effect = lower value",0.87 (active)
same,normalized growth,"S. cerevisiae deletion strains, locus YLR342W, strain FKS1 (second series), stronger effect = lower value",0.756 (active)
same,normalized growth,"S. cerevisiae deletion strains, locus YLR342W, strain FKS1, stronger effect = lower value",0.897 (active)
same,normalized growth,"S. cerevisiae deletion strains, locus YLR357W, strain rsc2, stronger effect = lower value",0.979
same,normalized growth,"S. cerevisiae deletion strains, locus YLR370C, strain arc18, stronger effect = lower value",0.913
same,normalized growth,"S. cerevisiae deletion strains, locus YLR371W, strain rom2, stronger effect = lower value",0.858 (active)
same,normalized growth,"S. cerevisiae deletion strains, locus YLR384C, strain iki3, stronger effect = lower value",0.894 (active)
same,normalized growth,"S. cerevisiae deletion strains, locus YLR418C, strain cdc73, stronger effect = lower value",0.775 (active)
same,normalized growth,"S. cerevisiae deletion strains, locus YML016C, strain PPZ1, stronger effect = lower value",0.886 (active)
same,normalized growth,"S. cerevisiae deletion strains, locus YML032C, strain rad52, stronger effect = lower value",0.891 (active)
same,normalized growth,"S. cerevisiae deletion strains, locus YML120C, strain ndi1, stronger effect = lower value",0.922
same,normalized growth,"S. cerevisiae deletion strains, locus YML124C, strain tub3, stronger effect = lower value",0.843 (active)
same,normalized growth,"S. cerevisiae deletion strains, locus YMR058W, strain fet3, stronger effect = lower value",0.918
same,normalized growth,"S. cerevisiae deletion strains, locus YMR078C, strain ctf18, stronger effect = lower value",0.838 (active)
same,normalized growth,"S. cerevisiae deletion strains, locus YMR125W, strain sto1, stronger effect = lower value",0.955
same,normalized growth,"S. cerevisiae deletion strains, locus YMR129W, stronger effect = lower value",0.908 (active)
same,normalized growth,"S. cerevisiae deletion strains, locus YMR205C, strain PFK2, stronger effect = lower value",0.919
same,normalized growth,"S. cerevisiae deletion strains, locus YMR223W, strain ubp8, stronger effect = lower value",0.869 (active)
same,normalized growth,"S. cerevisiae deletion strains, locus YMR231W, strain pep5, stronger effect = lower value",0.9 (active)
same,normalized growth,"S. cerevisiae deletion strains, locus YMR263W, strain SAP30, stronger effect = lower value",0.891
same,normalized growth,"S. cerevisiae deletion strains, locus YMR307W, strain GAS1, stronger effect = lower value",0.672
same,normalized growth,"S. cerevisiae deletion strains, locus YNL067W, strain RPL9B, stronger effect = lower value",0.926
same,normalized growth,"S. cerevisiae deletion strains, locus YNL071W, strain lat1, stronger effect = lower value",0.897 (active)
same,normalized growth,"S. cerevisiae deletion strains, locus YNL128W, strain TEP1, stronger effect = lower value",0.988
same,normalized growth,"S. cerevisiae deletion strains, locus YNL153C, strain GIM3, stronger effect = lower value",0.933
same,normalized growth,"S. cerevisiae deletion strains, locus YNL183C, strain NPR1, stronger effect = lower value",0.805 (active)
same,normalized growth,"S. cerevisiae deletion strains, locus YNL209W, strain ssb2, stronger effect = lower value",0.939
same,normalized growth,"S. cerevisiae deletion strains, locus YNL233W, strain BNI4, stronger effect = lower value",0.927
same,normalized growth,"S. cerevisiae deletion strains, locus YNL248C, strain rpa49, stronger effect = lower value",0.971
same,normalized growth,"S. cerevisiae deletion strains, locus YNL250W, strain rad50, stronger effect = lower value",0.988
same,normalized growth,"S. cerevisiae deletion strains, locus YNL271C, strain bni1, stronger effect = lower value",0.941
same,normalized growth,"S. cerevisiae deletion strains, locus YNL298W, strain CLA4, stronger effect = lower value",0.844 (active)
same,normalized growth,"S. cerevisiae deletion strains, locus YNL307C, strain MCK1, stronger effect = lower value",0.626 (active)
same,normalized growth,"S. cerevisiae deletion strains, locus YNL322C, strain KRE1 (second series), stronger effect = lower value",0.898 (active)
same,normalized growth,"S. cerevisiae deletion strains, locus YNL322C, strain KRE1, stronger effect = lower value",0.912 (active)
same,normalized growth,"S. cerevisiae deletion strains, locus YNR049C, strain mso1, stronger effect = lower value",0.912 (active)
same,normalized growth,"S. cerevisiae deletion strains, locus YNR052C, strain pop2, stronger effect = lower value",0.878 (active)
same,normalized growth,"S. cerevisiae deletion strains, locus YOL006C, strain TOP1, stronger effect = lower value",0.884
same,normalized growth,"S. cerevisiae deletion strains, locus YOL012C, strain htz1",1.12
same,normalized growth,"S. cerevisiae deletion strains, locus YOL147C, strain pex11, stronger effect = lower value",0.87 (active)
same,normalized growth,"S. cerevisiae deletion strains, locus YOR001W, strain rrp6, stronger effect = lower value",0.938
same,normalized growth,"S. cerevisiae deletion strains, locus YOR061W, strain CKA2, stronger effect = lower value",0.894
same,normalized growth,"S. cerevisiae deletion strains, locus YOR069W, strain VPS5, stronger effect = lower value",0.893 (active)
same,normalized growth,"S. cerevisiae deletion strains, locus YOR070C, strain gyp1, stronger effect = lower value",0.928
same,normalized growth,"S. cerevisiae deletion strains, locus YOR080W, strain dia2, stronger effect = lower value",0.941
same,normalized growth,"S. cerevisiae deletion strains, locus YOR083W, strain WHI5, stronger effect = lower value",0.921
same,normalized growth,"S. cerevisiae deletion strains, locus YOR106W, strain vam3, stronger effect = lower value",0.94
same,normalized growth,"S. cerevisiae deletion strains, locus YOR136W, strain idh2, stronger effect = lower value",0.958
same,normalized growth,"S. cerevisiae deletion strains, locus YOR144C, strain elg1, stronger effect = lower value",0.86 (active)
same,normalized growth,"S. cerevisiae deletion strains, locus YOR184W, strain ser1, stronger effect = lower value",0.724 (active)
same,normalized growth,"S. cerevisiae deletion strains, locus YOR231W, strain MKK1, stronger effect = lower value",0.919
same,normalized growth,"S. cerevisiae deletion strains, locus YOR265W, strain rbl2, stronger effect = lower value",0.908 (active)
same,normalized growth,"S. cerevisiae deletion strains, locus YOR270C, strain vph1, stronger effect = lower value",0.868
same,normalized growth,"S. cerevisiae deletion strains, locus YOR290C, strain snf2, stronger effect = lower value",0.919
same,normalized growth,"S. cerevisiae deletion strains, locus YOR316C, strain cot1, stronger effect = lower value",0.874 (active)
same,normalized growth,"S. cerevisiae deletion strains, locus YPL051W, strain arl3, stronger effect = lower value",0.906 (active)
same,normalized growth,"S. cerevisiae deletion strains, locus YPL055C, strain LGE1, stronger effect = lower value",0.881
same,normalized growth,"S. cerevisiae deletion strains, locus YPL078C, strain atp4, stronger effect = lower value",0.893
same,normalized growth,"S. cerevisiae deletion strains, locus YPL106C, strain sse1, stronger effect = lower value",1.05
same,normalized growth,"S. cerevisiae deletion strains, locus YPL240C, strain hsp82, stronger effect = lower value",0.915 (active)
same,normalized growth,"S. cerevisiae deletion strains, locus YPL241C, strain CIN2, stronger effect = lower value",0.902 (active)
same,normalized growth,"S. cerevisiae deletion strains, locus YPL256C, strain CLN2, stronger effect = lower value",0.874
same,normalized growth,"S. cerevisiae deletion strains, locus YPR119W, strain clb2, stronger effect = lower value",0.856 (active)
same,normalized growth,"S. cerevisiae deletion strains, locus YPR141C, strain kar3, stronger effect = lower value",0.981
same,normalized growth,"S. cerevisiae deletion strains, locus YPR163C, strain tif3, stronger effect = lower value",0.893 (active)
same,normalized growth,"S. cerevisiae deletion strains, locus YPR167C, strain met16, stronger effect = lower value",0.87 (active)
same,normalized growth,"S. cerevisiae deletion strains, strain wtn01, stronger effect = lower value",0.911
same,normalized growth,"S. cerevisiae strains, strain wild type, stronger effect = lower value",0.937
